# Experimental data taken from the supplement of paper PMC11732987, “Enantioselective OTUD7B fragment discovery through chemoproteomics screening and high-throughput optimisation” (Communications Chemistry, 2025).
# A number with no mark means an inactive call.
# Target: T1, VCPIP1 (UniProt Q96JH7)
# T1 sequence (whole entry): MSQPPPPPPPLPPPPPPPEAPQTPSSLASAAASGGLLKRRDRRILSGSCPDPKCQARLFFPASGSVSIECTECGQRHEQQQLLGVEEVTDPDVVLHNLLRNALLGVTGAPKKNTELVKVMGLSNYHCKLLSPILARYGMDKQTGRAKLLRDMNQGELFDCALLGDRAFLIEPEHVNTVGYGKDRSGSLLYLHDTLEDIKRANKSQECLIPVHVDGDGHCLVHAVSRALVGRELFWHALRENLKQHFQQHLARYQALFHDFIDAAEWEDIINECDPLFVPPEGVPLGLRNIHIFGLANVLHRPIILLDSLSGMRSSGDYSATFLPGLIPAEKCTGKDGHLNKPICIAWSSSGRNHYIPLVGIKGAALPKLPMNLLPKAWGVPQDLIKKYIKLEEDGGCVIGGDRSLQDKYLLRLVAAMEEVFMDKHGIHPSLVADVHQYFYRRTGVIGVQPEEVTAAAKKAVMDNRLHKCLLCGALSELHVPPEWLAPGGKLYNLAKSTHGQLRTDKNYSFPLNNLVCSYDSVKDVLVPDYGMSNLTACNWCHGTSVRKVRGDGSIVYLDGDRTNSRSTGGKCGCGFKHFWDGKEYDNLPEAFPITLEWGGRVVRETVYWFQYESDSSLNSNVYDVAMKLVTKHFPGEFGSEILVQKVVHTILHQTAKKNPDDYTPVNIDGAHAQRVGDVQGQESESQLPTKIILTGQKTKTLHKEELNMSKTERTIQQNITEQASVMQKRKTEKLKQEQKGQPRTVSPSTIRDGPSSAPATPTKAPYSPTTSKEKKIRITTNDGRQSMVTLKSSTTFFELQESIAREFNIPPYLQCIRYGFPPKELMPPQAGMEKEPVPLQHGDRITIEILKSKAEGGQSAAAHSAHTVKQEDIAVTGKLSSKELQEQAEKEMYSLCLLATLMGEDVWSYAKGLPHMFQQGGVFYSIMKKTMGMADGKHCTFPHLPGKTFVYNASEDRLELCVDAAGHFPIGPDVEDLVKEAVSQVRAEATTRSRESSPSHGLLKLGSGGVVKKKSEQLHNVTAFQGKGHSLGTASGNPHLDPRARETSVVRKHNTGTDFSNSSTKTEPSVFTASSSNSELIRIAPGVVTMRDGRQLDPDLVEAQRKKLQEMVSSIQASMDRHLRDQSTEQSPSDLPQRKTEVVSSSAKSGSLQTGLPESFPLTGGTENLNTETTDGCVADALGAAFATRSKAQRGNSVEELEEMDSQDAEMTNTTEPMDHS
# Assay: log2 ratio of Biotin-Ahx-Ub-VS probe labelling (fragment/DMSO); higher = less target engagement (more negative = stronger competition), active = hit call of the paper (q ≤ 0.05, log2 ratio ≤ -1)
# Details: compound concentration: 200 uM; treatment time: 3 h
# Experimental: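 Competitive ABPP in HEK293T cell lysate. Lysates were treated with each chloroacetamide fragment at 200 µM for 3 h, then with Biotin-Ahx-Ub-VS (0.5 µM, 1 h), NeutrAvidin-enriched and analysed by diaPASEF LC-MS/MS. Protein LFQ was median-normalised; average log2 ratio is fragment/DMSO from an unpaired t-test (n=3 treated, n=44 DMSO). Hits: q ≤ 0.05, log2 ratio ≤ -1, unique peptides ≥ 2.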
row,SMILES,log2 ratio of Biotin-Ahx-Ub-VS probe labelling
1,CN1C(=O)c2ccc(NC(=O)CCl)cc2C1=O,-2.49 (active)
2,O=C(CCl)NC1CCC(C(F)(F)F)CC1 (configuration not stated),-1.35 (active)
3,Cl.O=C(CCl)NC1(c2ncccn2)CCC1,-0.136
4,C[C@H]1CN(C(=O)CCl)CCN1C(=O)c1cnn(C)c1.Cl,-0.157
5,COc1cccc(CN(C)C(=O)CCl)c1,-0.854
6,O=C(CCl)NC1CCOc2ccccc21 (configuration not stated),-2.21 (active)
7,Cc1cc(CC(C)NC(=O)CCl)n[nH]1 (configuration not stated),0.107
